In the supplement of paper PMC7156485:
± gives the standard deviation of the averaged measurements.

Legend:
Conditions in all cases: concentration: 10 µM; 24 h
[1] = tested on: HCC1569; assay: cell number relative to DMSO (% of DMSO); higher = more cells (less growth inhibition / toxicity)
Summary of the method: (§1)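 Cells were seeded at 800 per well in 384-well plates with RPMI containing 10% FBS; both HCC1569 and TDF lines were used. Compounds were added at 10 µM for 24 h at 37 °C, in triplicate, before fixation in 3.7% formaldehyde and staining with a rabbit anti-H1.0 antibody, an AlexaFluor 647 secondary and DAPI. H1.0 nuclear intensity or cell number is reported as percent of the plate control using the median of replicates, and HCC1569 values were smoothed for positional effects.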

[2] = tested on: TDF; assay: as above
Summary of the method: as §1

[3] = tested on: TDF; assay: H1.0 immunofluorescence intensity relative to DMSO (% of DMSO); higher = stronger H1.0 induction, active = 120 or more
Summary of the method: as §1

[4] = tested on: HCC1569; assay: H1.0 immunofluorescence intensity relative to DMSO (% of DMSO); higher = stronger H1.0 induction, active = 140 or more
Summary of the method: as §1
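For H1.0 immunofluorescence intensity relative to DMSO in this document: TDF is a line of transformed human dermal fibroblasts of mesenchymal origin.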
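For cell number relative to DMSO in this document: TDF denotes transformed human dermal fibroblasts of mesenchymal origin.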

Row | SMILES | cell number [1] | cell number [2] | H1.0 immunofluorescence intensity [3] | H1.0 immunofluorescence intensity [4]
1 | COc1cc2c(c(OC)c1OC)-c1c(cc(OC)c(OC)c1OC)C[C@](C)(O)[C@@H](C)C2 | 100 | 108 | 101 (inactive) | 100 (inactive)
2 | Cc1nc(Nc2ncc(C(=O)Nc3c(C)cccc3Cl)s2)cc(N2CCN(CCO)CC2)n1 [Dasatinib] | 45.9 | 93.4 | 107 (inactive) | 171 (active)
3 | NCCS(=O)O [Hypotaurine] | 106 | 106 | 96.6 (inactive) | 88.6 (inactive)
4 | Cn1cnc2c(NC3CCCC3)ncnc21 [N6-Cyclopentyl-9-methyladenine] | 76.8 | 98.1 | 97.3 (inactive) | 159 (active)
5 | CC(N)(COP(=O)(O)O)C(=O)O (stereo not given) [2-methyl-O-phosphonoserine] | 97.7 | 102 | 96 (inactive) | 102 (inactive)
6 | CNC(C)C1CCC(N)C(OC2C(N)CC(N)C(OC3OCC(C)(O)C(NC)C3O)C2O)O1 (stereo not given) [Gentamycin] | 100 | 95.4 | 95 (inactive) | 117 (inactive)
7 | CN(Cc1cnc2nc(N)nc(N)c2n1)c1ccc(C(=O)NC(CCC(=O)O)C(=O)O)cc1 (stereo not given) [Methotrexate] | 81.7 | 86.5 | 92.8 (inactive) | 87 (inactive)
8 | Cn1cnc([N+](=O)[O-])c1Sc1ncnc2nc[nH]c12 [Azathioprine] | 99.15 ± 0.87 | 101.8 ± 0.74 | 94.9 (inactive) | 97.6 (inactive)
9 | Nc1nc(SCc2ccc([N+](=O)[O-])cc2)c2ncn(C3OC(CO)C(O)C3O)c2n1 (stereo not drawn) [S-(4-Nitrobenzyl)-6-thioguanosine] | 101 | 98.2 | 94.5 (inactive) | 93.2 (inactive)
10 | CC(C)C(N)C(=O)OCCOCn1cnc2c(=O)nc(N)[nH]c21 (stereo not given) [Valaciclovir] | 99.8 | 104 | 102 (inactive) | 109 (inactive)
11 | Clc1ccc(CCC(Cn2ccnc2)Sc2c(Cl)cccc2Cl)cc1.O=[N+]([O-])O (stereo not given) [Butoconazole nitrate] | 98.1 | 99.7 | 93 (inactive) | 115 (inactive)
12 | CN(C)CCC=C1c2ccccc2C=Cc2ccccc21.Cl [Cyclobenzaprine hydrochloride] | 99.3 | 103 | 109 (inactive) | 110 (inactive)
13 | CN1CC(O)C(O)C(O)C1CO (stereo not given) [N-Methyl-1-deoxynojirimycin] | 53 | 57 | 109 (inactive) | 185 (active)
14 | COc1cc2c(cc1-c1c(C)noc1C)ncc1[nH]c(=O)n([C@H](C)c3ccccn3)c12 | 75 | 66.3 | 138 (active) | 218 (active)
15 | CCCCCCCCCCCCCCC(O)C(O)C(CO)NC(C)=O (stereo not given) [C2 Phytoceramide] | 79.1 | 86.5 | 110 (inactive) | 101 (inactive)
16 | COC(=O)c1cnn(-c2ccc(F)cc2F)c1/C=N/NC(=S)NC(C)(C)C | 95.9 | 101 | 99 (inactive) | 102 (inactive)
17 | Nc1ccccc1NC(=O)CCCCCCC(=O)Nc1ccccc1 [N~1~-(2-aminophenyl)-N~8~-phenyloctanediamide] | 98.8 | 89.4 | 92.6 (inactive) | 145 (active)
18 | COc1ccc(-c2cc(C(O)C3CCCCN3)c3ccccc3n2)cc1.Cl.Cl (stereo not given) | 68.2 | 24.8 | 169 (active) | 157 (active)
19 | CC(C)(C)C1(O)CCN2CC3c4ccccc4CCc4cccc(c43)C2C1.Cl (single isomer, unassigned; (+)) [(+)-Butaclamol.HCl] | 106 | 108 | 95.7 (inactive) | 100 (inactive)
20 | CC(C)Cn1c(=O)n(C)c(=O)c2[nH]cnc21 [3-Isobutyl-1-methylxanthine] | 114 | 118 | 90.5 (inactive) | 88.2 (inactive)
21 | CS(=O)(=O)O.C[C@H](NCc1ccc(OCc2cccc(F)c2)cc1)C(N)=O | 99.7 | 102 | 97.6 (inactive) | 98.6 (inactive)
22 | Cc1cn(C2CC(N=[N+]=[N-])C(CO)O2)c(=O)[nH]c1=O (stereo not given) [3'-Azido-3'-deoxythymidine] | 104.8 ± 0.49 | 101 ± 7.6 | 96.8 (inactive) | 97.8 (inactive)
23 | CC(CSC(=O)c1ccccc1)C(=O)N1CC(Sc2ccccc2)CC1C(=O)[O-].CC(CSC(=O)c1ccccc1)C(=O)N1CC(Sc2ccccc2)CC1C(=O)[O-].[Ca+2] (stereo not given) | 106 | 119 | 93.2 (inactive) | 95.4 (inactive)
24 | Cl.c1ccc(C2CN3CCSC3=N2)cc1 (stereo not given) [Tetramisole hydrochloride] | 99.8 | 114 | 91.7 (inactive) | 105 (inactive)
25 | COc1cc2c(cc1OC)-c1cc3ccc(OC)c(OC)c3c[n+]1CC2.[Cl-] [Palmatine chloride] | 100 | 108 | 96.1 (inactive) | 88.6 (inactive)
